Assay outcomes from PubChem BioAssay.
KDM4E inh: blocks human JMJD2E demethylase activity; B2RXH2; JMJD2E catalytic domain, FDH-coupled NADH fluorescence (FDH is formaldehyde dehydrogenase); Potency, µM (series often up to 57.1 µM), without a hit: top-dose activity change, negative = inhibition, most hits filed as inhibitors; hit rate 1.6% among 230,000; active = well fitted inhibition curve with a large enough effect, not every such curve was filed as active; inconclusive = small, poorly fitted or top-dose-only effect, or another doubt; inactive = no such curve, though single readings can be large or run the other way;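 also: potency is read from the fitted curve at half-maximal effect; 0% = wells with enzyme and -100% = buffer wells without enzyme; nearly all actives have a fitted effect of over 50% in size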
Target sequence (B2RXH2 1-337 limits assumed): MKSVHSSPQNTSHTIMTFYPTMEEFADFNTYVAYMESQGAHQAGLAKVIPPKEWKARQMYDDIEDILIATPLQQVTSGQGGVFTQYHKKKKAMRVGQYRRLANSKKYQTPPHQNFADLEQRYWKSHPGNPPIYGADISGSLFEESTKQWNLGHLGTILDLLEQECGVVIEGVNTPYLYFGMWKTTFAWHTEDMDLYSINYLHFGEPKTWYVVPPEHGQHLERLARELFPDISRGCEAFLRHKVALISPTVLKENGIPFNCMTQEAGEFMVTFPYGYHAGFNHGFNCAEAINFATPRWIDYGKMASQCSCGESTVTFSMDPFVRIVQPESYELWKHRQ
HP1b chromo inh: blocks HP1-beta chromodomain binding to methylated histone tails; P83916; AlphaScreen HP1-beta / biotin-H3K9me3 peptide binding; Potency, µM (doses to about 114 µM), inactives show at the top dose activity change, negative = inhibition, usual class: inhibitors; hit rate 0.56% among 390,000; AID 540317; also: potency is read from the fitted curve at half-maximal effect; nearly all actives have a fitted effect of over 70% in size
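AlphaScreen: HP1-beta (50 nM) preformed 30 min with biotin-H3(1-18)K9me3 peptide (50 nM) in PBS pH 7.4, 0.01% Tween-20. Compound added for 30 min at RT, then streptavidin donor/nickel chelate acceptor beads (10 ug/mL) for 30 min.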
BAZ2B inh: BAZ2B (human) inhibition; Q9UIF8; AlphaScreen BAZ2B-H3K14Ac peptide displacement; hit rate 4.4% among 360,000; Potency, µM (top dose mostly 114 µM), without a hit: at the top dose activity change, negative = inhibition, usual class: inhibitors; also: potency is read from the fitted curve at half-maximal effect; % is scaled to controls: 0 for no effect and ±100 for the full control effect; nearly all actives have a fitted effect of over 60% in size
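BAZ2B (50 nM) with biotin-H3(5-23)K14Ac peptide (50 nM) in PBS pH 7.4, 0.01% Tween-20, preformed 30 min, then compound 30 min at room temperature; top concentration 110uM. AlphaScreen streptavidin donor/nickel chelate acceptor beads (10 ug/mL final), 20 min dark, signal read.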
JMJD2A Tudor: blocks the human JMJD2A Tudor domain; AlphaScreen JMJD2A-Tudor / H3K4me3 peptide binding; O75164; Potency, µM (series often up to 114 µM), for inactives: at the highest dose activity change, negative = inhibition, hits mostly inhibitors; hit rate 4.4% among 390,000; also: potency is read from the fitted curve at half-maximal effect; % is scaled to controls: 0 for no effect and ±100 for the full control effect; nearly all actives have a fitted effect of over 50% in size
L3MBTL1 block: blocks human L3MBTL1. AID 485360. AlphaScreen L3MBTL1–H3K9me1 peptide binding. hit rate 0.66% among 230,000. Potency, µM (highest dose often 57.1 µM), for inactives: top-dose activity, negative = inhibition, most hits filed as inhibitors. Q9Y468; also: potency is read from the fitted curve at half-maximal effect; % is scaled to controls: 0 for no effect and ±100 for the full control effect; nearly all actives have a fitted effect of over 60% in size
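L3MBTL1 50 nM + b-AHA-H3(1-15)K9me1 75 nM, 30 min RT; compound added, 30 min RT; streptavidin donor/Ni-chelate acceptor beads 10 ug/mL each final, 30 min RT dark; AlphaScreen read.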
PI5P4K alpha inh: PI5P4K alpha (human) kinase inhibition; hit rate 1.2% among 330,000; max response, %; PI5P4Kalpha enzyme, ADP-Glo luminescence, 60 min; active compounds read low; P48426; active = max response of -50% or lower; inconclusive = between -30% and -50%; inactive = -30% or higher; also: value at the top dose of about 77 µM; % is scaled to controls: 0 for no effect and ±100 for the full control effect
Target sequence (P48426 whole entry, looked up): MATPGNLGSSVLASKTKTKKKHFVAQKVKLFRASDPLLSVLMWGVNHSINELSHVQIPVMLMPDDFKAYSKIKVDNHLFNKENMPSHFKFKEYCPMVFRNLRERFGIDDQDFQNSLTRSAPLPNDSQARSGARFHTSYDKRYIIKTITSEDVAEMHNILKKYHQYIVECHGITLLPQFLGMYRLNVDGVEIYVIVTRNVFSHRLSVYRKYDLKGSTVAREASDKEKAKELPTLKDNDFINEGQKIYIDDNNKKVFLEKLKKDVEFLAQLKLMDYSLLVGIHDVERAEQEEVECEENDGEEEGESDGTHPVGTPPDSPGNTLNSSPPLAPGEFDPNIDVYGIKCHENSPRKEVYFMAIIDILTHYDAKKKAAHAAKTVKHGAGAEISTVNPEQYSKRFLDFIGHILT
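Enzyme plus substrate dispensed, test compounds pinned in, then ATP (5 microM final) added. After 60 min at RT, ADP-Glo reagent 1 for 45 min and reagent 2 for 30 min preceded luminescence imaging.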
* hit, by the source's call; ? = inconclusive; · = not tested or not shown; [ ] = remark or other dose. In the library only some 5.7% were active in any assay of this set; here they are far more common. Unless noted, calls follow the shape of the dose curve; as a rule, active = well fitted inhibition curve with a large enough effect; inconclusive = small, poorly fitted or top-dose-only effect; inactive = no such curve, though single readings can be large or run the other way.

SMILES | KDM4E inh | HP1b chromo inh | BAZ2B inh | JMJD2A Tudor | L3MBTL1 block | PI5P4K alpha inh
Cc1ccc(-n2c(C(C)n3nc(C)c([N+](=O)[O-])c3C)n[nH]c2=S)cc1 (configuration not stated) | -0.3% | -78.9% | 10.4% | 12.6µM* | 19.1% | ·
COCCNC(=O)CNC(c1ccccc1)c1ccccc1 | 5.1% | · | 56.2µM* | · | · | ·
CCc1ccccc1NC(=O)N1CCOc2ccccc21 | · | 50.0% | ? | -12.5% | · | ·
O=C(CSc1nc2c(cnn2-c2ccccc2)c(=O)[nH]1)N1N=C(c2cccs2)CC1c1ccc(F)cc1 (configuration not stated) | 3.98µM* | 6.9% | -26.1% | -10.9% | 6.0% | 11.9
NC(N)=Nc1nc(CSCC/C(N)=N\S(N)(=O)=O)cs1 | -0.3% | · | · | · | · | ·
Cc1cccc2sc(N(CCN(C)C)C(=O)C3CCN(S(=O)(=O)c4cccs4)CC3)nc12 | · | ? | 50.1µM* | 56.2µM* | -3.6% | 2.8
COc1ccc(N2CCN(CC(O)COCc3ccccc3)CC2)cc1 (configuration not stated) | -0.6% | 1.1% | 56.2µM* | ? | -13.3% | 10.8
O=C(COc1ccc(Br)cc1Cl)N1CCN(c2ncccn2)CC1 | · | 27.6% | 13.2% | -19.3% | 3.8% | -4.7
CCCNC(=O)N(C)C[C@@H]1Oc2ncc(Br)cc2C(=O)N([C@H](C)CO)C[C@@H]1C | · | · | · | · | · | 0.3
O=[N+]([O-])c1cccc(-c2n[nH]c(=S)n2-c2ccccc2)c1 | -10.9% | 1.2% | -5.1% | 22.4µM* | · | -2.8
CC1C[N+](=C2C=C(N3CCOCC3)CC(C)(C)C2)CC(C)O1 (configuration not stated) | 25.1µM* | 25.1µM* | -38.4% | ? | · | ?
CCOC(=O)N1CCc2c(sc3c2c(=O)n(-c2ccc(Cl)cc2)c(=O)n3CC(C)C)C1 | · | 30.8% | 0.1% | 7.3% | · | ·
C[N+]1(C2CCC3CCCC2C3O)CCCCC1 (configuration not stated) | ? | 7.1% | -12.3% | 20µM* | 18.5% | -2.9
C[C@H](NC(=O)c1cccc([N+](=O)[O-])c1)C(=O)OCC(=O)c1ccccc1Br | · | 16.7% | · | -15.7% | 1.5% | 0.2
Cc1cc2c(SCC(=O)Nc3cccc(O)c3)ncnc2s1 | · | 5.3%[57 µM] | · | 50.1µM* | · | -74.4*
CCc1ccc(NC(=O)Cn2c(=O)n(CCCCC(=O)NCc3ccc4c(c3)OCO4)c(=O)c3ccccc32)cc1 | · | 32.9% | 4.1% | -2.0% | · | ·
Oc1c(C(Nc2cccc(C(F)(F)F)c2)c2cccnc2)ccc2cccnc12 (configuration not stated) | ? | ? | 20µM* | 56.2µM* | ? | -12.8
O=C(Cn1cc(SCc2c(F)cccc2Cl)c2ccccc21)N1CCCCCC1 | · | 84.5% | -19.4% | -5.1% | · | ·
COc1cccc(/C(O)=C/C(=O)C(=O)Nc2ccc(S(=O)(=O)NC(C)=O)cc2)c1 | ? | 7.5% | ? | 8.91µM* | 13.4% | 2.2
Nc1ncnc2oc(-c3ccoc3)c(-c3ccco3)c12 | · | 56.2µM* | · | 50.1µM* | · | ·
S=C(Nc1ccc(Cl)cc1)NC1CCCCC1 | 7.0% | 50.4% | 0.2% | -1.0% | -5.5% | -2.1
COc1cccc(C(=O)N/N=C(\C)CC(=O)Nc2ccc(N(C)C)cc2)c1 | · | 17.6% | 56.2µM* | -27.7% | -9.1% | 8.9
CC(C)c1cc(C(=O)OCC(=O)NC2CC2)c(O)c(C(C)C)c1 | · | · | · | · | · | 19.5
COc1ccc(OC)c(CN2CCC(Cc3ccccc3)CC2)c1 | · | ? | 56.2µM* | 50.1µM* | -2.2% | 6.2
COc1cccc(-c2nc(-c3ccccc3)nc(N3CCN(C)CC3)c2C#N)c1 | -3.4% | -8.5% | ? | 56.2µM* | -6.0% | 22.7
SMILES | KDM4E inh | HP1b chromo inh | BAZ2B inh | JMJD2A Tudor | L3MBTL1 block | PI5P4K alpha inh
O=C(/C=C/c1ccccc1)COC(=O)c1ccccc1 | · | 42.3% | · | 2.8% | · | 5.7
Nc1cccn2c(-c3ccc(Cl)c(Cl)c3)cnc12 | 20µM* | ? | 39.8µM* | 50.1µM* | ? | -18.1
Cc1cc(=O)oc2cc(NC(=O)c3ccccc3Cl)ccc12 | · | 8.5% | -9.6% | 0.4% | · | -11.6
O=C(CCSCc1ccccc1Cl)NCCc1ccccc1 | · | 5.9% | -3.4% | 2.1% | · | ·
c1ccc(CCNc2ccnc3cc4ccccc4cc23)cc1 | ? | 11.0% | ? | -21.8% | · | 3.8
O=c1oc2cc(O)ccc2c2oc3cc(O)ccc3c12 | ? | 30.7% | -0.4% | -26.9% | 5.9% | ?
COc1cccc(C(=O)NCCN2CCOCC2)c1 | 2.3% | 6.0% | -7.9% | -8.2% | -0.8% | ·
CCOc1ccc(OCC)c(NC(=O)C(NS(=O)(=O)c2cccs2)c2ccccc2)c1 (configuration not stated) | · | 34.4% | -21.3% | -7.8% | · | ·
O=C(O)c1ccccc1C=NNc1ccc([N+](=O)[O-])cn1 | · | -10.7% | · | -16.6% | · | -4.0
COc1ccc(N2CC(=O)N(c3ccc(OC)c(OC)c3)CC2=O)cc1OC | 5.5% | 17.0% | 0.9% | -5.8% | 0.7% | -6.5
Cc1ccc(CNC(=O)c2ccc3c(O)c(S(=O)(=O)c4ccccc4)c(=O)[nH]c3c2)cc1 | · | 33.1% | -16.2% | -10.6% | · | ·
Cc1sc(-c2ccccn2)nc1OC(=O)c1ccc(F)cc1F | -5.1% | 29.8% | 79.4µM* | -7.2% | 33.1% | 0.6
CN1CCN(C(=S)NC(=O)c2ccc(Cl)cc2)CC1 | 9.6% | ? | 56.2µM* | ? | -9.4% | -90.7*
O=C(O)c1n[nH]c2c1CCCC2 | -2.7% | 8.9% | 56.2µM* | 25.1µM* | · | -8.6
CC(C)C(NC(=O)OCc1ccccc1)C(=O)OCC(=O)NCc1ccco1 (configuration not stated) | 2.3% | -16.2% | 50.1µM* | 56.2µM* | ? | ?
O=C(NC1CCCCC1)C(c1cc2ccccc2o1)N1CCOCC1 (configuration not stated) | · | · | · | · | · | 2.6
CCCc1cc(=O)[nH]c2nnc(SCC(=O)Nc3nnc(CC)s3)n12 | · | 7.5% | 6.2% | 25.1µM* | -7.8% | -21.3
COc1ccc2[nH]c3c(=O)n(CCCCC(=O)N4CCC(C(N)=O)CC4)c(=S)[nH]c3c2c1 | ? | 26.4% | -8.8% | 3.55µM* | 2.2% | ·
CCc1cccc(NS(=O)(=O)c2ccc3c(c2)N(C)CCO3)c1 | · | -9.4% | ? | 31.6µM* | · | -4.0
COc1cc(/C=C2/C(=O)N(c3cccc(Br)c3)N=C2C)cc(OC)c1O | · | 28.2µM* | 10µM* | 28.2µM* | · | 6.8
Brc1ccc([C@H]2CN3CCSC3=N2)cc1 | 11.2µM* | ? | · | 6.31µM* | · | -3.6
CCN(CC)C(=O)N1CCc2ccccc21 | 12.7% | -1.9% | -5.9% | -30.6% | 1.1% | -17.0
